Source: the supplement of paper PMC9694430
“And” between values parts separate entries of the source, which are not always exact repeats. Equal entries are not always repeated.

What was measured:
Assay in all cases: thermal shift delta Tm vs DMSO control; higher = stronger stabilization (binding)
Settings in all cases: 12.5 µM; protein concentration 2 µM
LOC_OS02G45750-cb003 = tested on: LOC_OS02G45750-cb003
How it was run: (§1)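 Compounds dissolved in DMSO were added to purified rice kinase domain constructs, which had been expressed in E. coli, for differential scanning fluorimetry. Each well held 19.5 μl of 2 μM kinase in 100 mM potassium phosphate pH 7.5, 150 mM NaCl, 10% glycerol and 5 × SYPRO Orange. Fluorescence was followed from 25°C to 95°C at a rate of 0.05°C/s. Shifts in Boltzmann-fitted melting temperature are triplicate means relative to DMSO-only protein.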

LOC_OS02G54510-cb004 = tested on: LOC_OS02G54510-cb004
How it was run: as §1

LOC_OS03G04050-cb001 = tested on: LOC_OS03G04050-cb001
How it was run: as §1

LOC_OS03G12390-cb001 = tested on: LOC_OS03G12390-cb001
How it was run: as §1

LOC_OS03G27990-cb004 = tested on: LOC_OS03G27990-cb004
How it was run: as §1

LOC_OS03G50450-cb001 = tested on: LOC_OS03G50450-cb001
How it was run: as §1

LOC_OS03G50810-cb003 = tested on: LOC_OS03G50810-cb003
How it was run: as §1

LOC_OS04G35114-cb001 = tested on: LOC_OS04G35114-cb001
How it was run: as §1

LOC_OS04G38480-cb003 = tested on: T1, LOC_OS04G38480-cb003
T1 sequence (whole entry): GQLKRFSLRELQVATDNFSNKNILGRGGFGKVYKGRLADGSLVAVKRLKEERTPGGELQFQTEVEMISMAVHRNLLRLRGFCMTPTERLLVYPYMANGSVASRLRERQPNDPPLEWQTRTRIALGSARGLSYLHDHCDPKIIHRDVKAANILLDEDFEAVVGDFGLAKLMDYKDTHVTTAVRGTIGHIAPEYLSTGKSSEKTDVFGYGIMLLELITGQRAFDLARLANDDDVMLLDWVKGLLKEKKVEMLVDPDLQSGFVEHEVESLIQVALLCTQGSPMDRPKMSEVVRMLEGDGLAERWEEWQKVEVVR
How it was run: as §1

LOC_OS04G41100-cb001 = tested on: T2, LOC_OS04G41100-cb001
T2 sequence (whole entry): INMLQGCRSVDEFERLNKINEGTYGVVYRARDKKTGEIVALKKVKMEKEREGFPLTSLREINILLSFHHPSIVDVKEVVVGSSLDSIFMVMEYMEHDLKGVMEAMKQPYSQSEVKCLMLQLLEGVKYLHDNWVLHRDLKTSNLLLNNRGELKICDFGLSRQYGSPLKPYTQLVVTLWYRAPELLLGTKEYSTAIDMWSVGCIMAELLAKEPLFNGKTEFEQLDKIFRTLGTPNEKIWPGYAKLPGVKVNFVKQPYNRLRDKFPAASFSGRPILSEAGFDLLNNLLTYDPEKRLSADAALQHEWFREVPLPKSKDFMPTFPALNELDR
How it was run: as §1

LOC_OS04G57630-cb004 = tested on: LOC_OS04G57630-cb004
How it was run: as §1

LOC_OS05G07850-cb002 = tested on: LOC_OS05G07850-cb002
How it was run: as §1

LOC_OS05G16824-cb004 = tested on: LOC_OS05G16824-cb004
How it was run: as §1

LOC_OS05G28520-cb001 = tested on: LOC_OS05G28520-cb001
How it was run: as §1

LOC_OS05G30820-cb001 = tested on: LOC_OS05G30820-cb001
How it was run: as §1

LOC_OS05G43570-cb004 = tested on: LOC_OS05G43570-cb004
How it was run: as §1

LOC_OS06G16330-cb003 = tested on: LOC_OS06G16330-cb003
How it was run: as §1

LOC_OS06G22820-cb001 = tested on: T3, LOC_OS06G22820-cb001
T3 sequence (whole entry): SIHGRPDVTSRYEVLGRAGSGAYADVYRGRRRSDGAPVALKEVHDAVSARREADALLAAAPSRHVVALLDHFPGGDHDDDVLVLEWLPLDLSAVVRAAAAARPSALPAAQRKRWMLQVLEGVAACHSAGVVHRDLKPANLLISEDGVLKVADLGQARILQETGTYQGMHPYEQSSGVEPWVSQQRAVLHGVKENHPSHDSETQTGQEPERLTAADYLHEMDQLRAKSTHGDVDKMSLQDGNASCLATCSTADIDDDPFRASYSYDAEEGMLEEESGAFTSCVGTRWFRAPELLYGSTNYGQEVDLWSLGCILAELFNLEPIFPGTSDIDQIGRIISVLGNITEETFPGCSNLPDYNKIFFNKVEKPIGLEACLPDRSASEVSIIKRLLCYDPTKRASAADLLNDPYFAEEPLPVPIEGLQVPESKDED
How it was run: as §1

LOC_OS07G06570-cb004 = tested on: LOC_OS07G06570-cb004
How it was run: as §1

LOC_OS07G07230-cb001 = tested on: LOC_OS07G07230-cb001
How it was run: as §1

LOC_OS06G16330-cb003, sequence (as listed by the source): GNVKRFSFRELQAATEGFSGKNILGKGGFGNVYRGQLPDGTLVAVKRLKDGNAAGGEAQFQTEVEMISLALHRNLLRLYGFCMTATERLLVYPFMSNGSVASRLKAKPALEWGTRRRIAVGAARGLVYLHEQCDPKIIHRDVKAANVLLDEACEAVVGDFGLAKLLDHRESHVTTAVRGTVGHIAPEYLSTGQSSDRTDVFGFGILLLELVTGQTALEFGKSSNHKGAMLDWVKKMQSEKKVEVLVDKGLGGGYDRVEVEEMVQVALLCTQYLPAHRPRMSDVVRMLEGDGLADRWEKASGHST

Row | Structure (SMILES) | thermal shift delta Tm (LOC_OS02G45750-cb003) | thermal shift delta Tm (LOC_OS02G54510-cb004) | thermal shift delta Tm (LOC_OS03G04050-cb001) | thermal shift delta Tm (LOC_OS03G12390-cb001) | thermal shift delta Tm (LOC_OS03G27990-cb004) | thermal shift delta Tm (LOC_OS03G50450-cb001) | thermal shift delta Tm (LOC_OS03G50810-cb003) | thermal shift delta Tm (LOC_OS04G35114-cb001) | thermal shift delta Tm (LOC_OS04G38480-cb003) | thermal shift delta Tm (LOC_OS04G41100-cb001) | thermal shift delta Tm (LOC_OS04G57630-cb004) | thermal shift delta Tm (LOC_OS05G07850-cb002) | thermal shift delta Tm (LOC_OS05G16824-cb004) | thermal shift delta Tm (LOC_OS05G28520-cb001) | thermal shift delta Tm (LOC_OS05G30820-cb001) | thermal shift delta Tm (LOC_OS05G43570-cb004) | thermal shift delta Tm (LOC_OS06G16330-cb003) | thermal shift delta Tm (LOC_OS06G22820-cb001) | thermal shift delta Tm (LOC_OS07G06570-cb004) | thermal shift delta Tm (LOC_OS07G07230-cb001)
1 | Cn1cc(-c2ccc3ncc(Cc4ccc5ncccc5c4)n3n2)cn1 | 0.5 °C | 0.06 °C | 0.32 °C | -0.22 °C | 0.07 °C | 0.05 °C | 0.44 °C | 2.6 °C | 1.45 °C | 0.07 °C | 1.12 °C | 5.01 °C | -1.27 °C | 0.45 °C | 0.48 °C | 0.16 °C | 2.64 °C | 0.5 °C | 0.78 °C | 0.13 °C
2 | N#Cc1cnc(Nc2cc(NC[C@H]3CNCCO3)c(C(F)(F)F)cn2)cn1 | 3.09 °C | 0.4 °C | 0.6 °C | 0.36 °C | 0.89 °C | 0.52 °C | 1.11 °C | 1.35 °C | 1.02 °C | 0.96 °C | 0.23 °C | 4.22 °C | 4.42 °C | 0.04 °C | 0.75 °C | 0.11 °C | 2.23 °C | 0.3 °C | 1.08 °C | 0.52 °C
3 | O=C(Nc1cccc(Nc2ncc(Br)c(NCCc3cnc[nH]3)n2)c1)N1CCCC1 | 9.57 °C | 1.18 °C | 0.77 °C | 2.81 °C | 1.73 °C | 6.39 °C | 5.57 °C | 5.16 °C | 2.86 °C | 2.52 °C | 7.51 °C | 10.4 °C | 13.2 °C | -0.09 °C | 6.02 °C | 0.65 °C | 8.57 °C | 0.67 °C | 0.48 °C | 1.02 °C
4 | CC1(C)OC(=O)C=C[C@]2(C)[C@H]3CC[C@@]4(C)[C@H](c5ccoc5)OC(=O)[C@H]5O[C@]54[C@]3(C)C(=O)C[C@@H]12 [Obacunone] | 0.46 °C | -0.19 °C | 0.48 °C | 0.2 °C | 0.14 °C | 0.72 °C | 0.54 °C | -0.27 °C | 1.66 °C | 0.27 °C | -0.08 °C | -0.17 °C | 0.73 °C | 0.17 °C | 0.18 °C | 0.33 °C | -0.35 °C | 0.3 °C | 1.76 °C | 0.44 °C
5 | CN(c1ncccc1CNc1nc(Nc2ccc3c(c2)CC(=O)N3)ncc1C(F)(F)F)S(C)(=O)=O | 6.83 °C and 7.06 °C | 1.05 °C and 1.09 °C | 0.54 °C and 0.38 °C | 3.95 °C and 4.88 °C | 2.23 °C and 2.44 °C | 2.36 °C and 2.48 °C | 3.64 °C and 4.1 °C | 4.17 °C and 4.61 °C | 1.77 °C and 2.12 °C | 1.82 °C and 1.92 °C | 1.44 °C and 2.05 °C | 8.97 °C and 9.58 °C | 9.12 °C and 9.67 °C | 0.98 °C and 1.52 °C | 4.26 °C and 3.92 °C | 0.77 °C and 0.58 °C | 4.21 °C and 5.5 °C | -0.01 °C and -0.19 °C | 0.81 °C and 1.35 °C | 0.45 °C and 0.44 °C
6 | COC(=O)N[C@@H](C)CNc1nccc(-c2cn(C(C)C)nc2-c2cc(Cl)cc(NS(C)(=O)=O)c2F)n1 [Encorafenib (LGX818)] | 0.44 °C | -0.06 °C | 0.22 °C | -0.2 °C | 0.34 °C | 0.01 °C | 0.12 °C | 0.62 °C | 0.49 °C | 1.63 °C | -0.17 °C | 5.07 °C | -3.57 °C | 0.85 °C | 0.58 °C | 0.22 °C | 1.92 °C | 0.46 °C | 1.58 °C | 0.67 °C
